Calls of active or inactive are those of the source.
Legend:
[1] = target: Albumin (Bos taurus) (UniProt P02769); assay: compounds binding labelled BSA control protein – biochemical, small-molecule microarray, Alexa647 label, 635/667 nm fluorescence, artefact control for SMM control protein annotation, profiling panel (AID 1118); conditions: BSA-A647 binding, fluorescence 635 nm, higher = more signal;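 also: score merges 667 nm emission intensity and signal-to-noise per printed compound spot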
[2] = probe aXIP binding to arrayed compounds – biochemical, NeuroSMM set, 635/667 nm fluorescence, primary screen (AID 1119); conditions: small-molecule microarray, higher = more signal, called active from +8 up or from −8 down;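 also: probe is the protein aXip251-270 applied at 1 µg/mL to compound-printed slides; binding of probe to printed compounds measured as 667 nm fluorescence plus signal to noise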
[3] = probe aNOTCH3 binding on compound microarray – biochemical, small-molecule microarray, 635/667 nm fluorescence, primary screen (AID 1120); conditions: higher = more signal;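 also: probe is a biotin-tagged antibody raised against NOTCH3 rather than NOTCH3 protein; score merges spot fluorescence near 667 nm with spot signal to noise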
[4] = probe aNOTCH2 binding on compound microarray – biochemical, small-molecule microarray, 635/667 nm fluorescence, primary screen (AID 1121); conditions: higher = more signal;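 also: score merges feature fluorescence read at 667 nm with its signal to noise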
[5] = target: Carbonic anhydrase 2 (Homo sapiens) (UniProt P00918); assay: compounds binding carbonic anhydrase 2 – biochemical, small-molecule microarray, Alexa647-labelled CAII, profiling panel (AID 1122); conditions: CAII-A647 binding fluorescence, higher = more signal
[6] = COS7 lysate on small-molecule microarray, probe aHis, 635 nm (AID 1123); conditions: COS7 cell lysate, fluorescence, higher = more signal;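 also: z-score combines 667nm fluorescence intensity with signal-to-noise per printed compound spot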
[7] = probe aLAP1 signal on lysate-treated microarray – cell lysate, small-molecule microarray, COS7 lysate, primary screen (AID 1124); conditions: probe aLAP1, fluorescence, higher = more signal;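 also: lysate comes from COS7 cells expressing LAP1 and is applied at 0.3 µg/mL; score merges spot fluorescence near 667 nm with signal-to-noise over triplicate slides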
[8] = tested on: Sam68 (KHDRBS1); assay: compounds binding KHDRBS1 protein – biochemical, small-molecule microarray, 635 nm fluorescence, primary screen (AID 1125); conditions: higher = more signal;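 also: score merges 667 nm channel intensity with signal to noise over triplicate slides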
[9] = tested on: Chordin-like protein 2 (CHRDL2); assay: compounds binding chordin-like 2 – biochemical, small-molecule microarray, 635 nm fluorescence, primary screen (AID 1126); conditions: fluorescence 635 nm, higher = more signal;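 also: printed compound slides probed with Chrdl2 protein at 4 µg/mL for 1 h at 4 C; score merges 667 nm emission intensity with signal to noise over three replicate slides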
[10] = target: Concanavalin-A (Canavalia ensiformis) (UniProt P02866); assay: compounds binding concanavalin A lectin – biochemical, small-molecule microarray, Alexa647 label, 635 nm, artefact control for SMM control protein annotation, primary screen (AID 1127); conditions: ConA-A647 binding fluorescence, higher = more signal;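 also: z combines 667 nm emission intensity with signal-to-noise across three replicate slides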
[11] = compounds binding Alexa647 anti-His antibody – biochemical, small-molecule microarray, 635 nm fluorescence, artefact control for SMM control protein annotation, primary screen (AID 1128); conditions: higher = more signal;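 also: score merges feature fluorescence with signal-to-noise for each printed compound spot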
[12] = tested on: Human papillomavirus type 1a E7 protein (residues 1-88); assay: HPV1a E7 small-molecule binders, primary screen, biochemical, small-molecule microarray, residues 1-88, 635 nm (AID 1129); conditions: small-molecule microarray binding, fluorescence 635 nm; higher = more signal
[13] = target: Focal adhesion kinase 1 (Homo sapiens) (UniProt Q05397); assay: PTK2 protein binding on printed compound slides – biochemical, small-molecule microarray, 635/667 nm fluorescence, BSA, DTT, primary screen (AID 1130); conditions: 635 nm fluorescence, higher = more signal;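 also: composite of spot emission at 667 nm and signal to noise over triplicate slides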
[14] = tested on: Fibrinogen (Alexa647-labelled); assay: Alexa647-fibrinogen binding to printed small molecules – biochemical, small-molecule microarray, 635/667 nm fluorescence, artefact control for SMM control-protein annotation, profiling panel (AID 1131); conditions: fibrinogen-A647 binding fluorescence, higher = more signal;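 also: z-score merges 667 nm fluorescence with per-spot signal-to-noise over triplicate slides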
[15] = target: Follistatin (Homo sapiens) (UniProt P19883); assay: FST protein binding to printed compounds – biochemical, small-molecule microarray, 635/667 nm fluorescence, primary screen (AID 1132); conditions: 635 nm fluorescence, higher = more signal
[16] = target: Fibroblast growth factor 2 (Homo sapiens) (UniProt P09038); assay: basic fibroblast growth factor binding to printed compounds – biochemical, small-molecule microarray, 635/667 nm fluorescence, primary screen (AID 1133); conditions: FGF2, fluorescence 635/667, higher = more signal
[17] = JC-1 mitochondrial potential readout, lung cancer cells – cell-based, A549, JC-1 fluorescence, basal, 24 h, 100 nL, profiling panel (AID 1138); conditions: higher = more signal;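 also: A549 lung adenocarcinoma cells under basal conditions with no added stimulus; test concentration not given here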
[18] = tested on: Lefty1; assay: Lefty1 protein binding to printed compounds – biochemical, small-molecule microarray, 635/667 nm fluorescence, primary screen (AID 1139); conditions: fluorescence 635/667, higher = more signal
[19] = tested on: wheat germ agglutinin (Triticum aestivum), Alexa647-labelled; assay: Alexa647-WGA lectin binding to printed small molecules – biochemical, small-molecule microarray, 635/667 nm fluorescence, artefact control for SMM control-protein annotation, profiling panel (AID 1140); conditions: WGA-A647 binding, 635 nm fluorescence, higher = more signal;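 also: score merges 667 nm feature emission with signal to noise over triplicate slides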
[20] = target: Luciferin 4-monooxygenase (Photinus pyralis) (UniProt P08659); assay: inhibition of purified Photinus pyralis luciferase – biochemical, luminescence, purified enzyme, 2006 set, primary screen (AID 1141); conditions: purified firefly luciferase, SteadyGlo luminescence, 30 min; higher = more signal, called active from +8 up or from −8 down;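 also: cell-free assay with purified firefly luciferase at 100 ng per well in PBS; test concentration not given here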
Luciferin 4-monooxygenase (Photinus pyralis), sequence (P08659 whole entry, looked up): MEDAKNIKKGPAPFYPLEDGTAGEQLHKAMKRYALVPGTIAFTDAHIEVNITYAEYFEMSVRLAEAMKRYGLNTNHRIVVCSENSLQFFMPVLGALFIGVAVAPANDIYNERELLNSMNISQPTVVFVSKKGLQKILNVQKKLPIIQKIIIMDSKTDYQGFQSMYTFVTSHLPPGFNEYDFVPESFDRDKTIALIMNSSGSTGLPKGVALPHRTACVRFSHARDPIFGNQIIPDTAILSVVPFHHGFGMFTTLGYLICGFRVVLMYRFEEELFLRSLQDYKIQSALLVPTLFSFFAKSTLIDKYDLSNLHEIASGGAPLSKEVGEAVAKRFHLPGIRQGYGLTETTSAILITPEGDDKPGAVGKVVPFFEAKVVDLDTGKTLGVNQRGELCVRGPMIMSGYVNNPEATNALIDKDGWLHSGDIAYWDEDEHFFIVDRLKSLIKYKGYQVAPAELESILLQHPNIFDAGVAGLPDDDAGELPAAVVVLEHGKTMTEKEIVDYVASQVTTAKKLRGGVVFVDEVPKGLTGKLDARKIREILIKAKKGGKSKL

Focal adhesion kinase 1 (Homo sapiens), sequence (Q05397 whole entry, looked up): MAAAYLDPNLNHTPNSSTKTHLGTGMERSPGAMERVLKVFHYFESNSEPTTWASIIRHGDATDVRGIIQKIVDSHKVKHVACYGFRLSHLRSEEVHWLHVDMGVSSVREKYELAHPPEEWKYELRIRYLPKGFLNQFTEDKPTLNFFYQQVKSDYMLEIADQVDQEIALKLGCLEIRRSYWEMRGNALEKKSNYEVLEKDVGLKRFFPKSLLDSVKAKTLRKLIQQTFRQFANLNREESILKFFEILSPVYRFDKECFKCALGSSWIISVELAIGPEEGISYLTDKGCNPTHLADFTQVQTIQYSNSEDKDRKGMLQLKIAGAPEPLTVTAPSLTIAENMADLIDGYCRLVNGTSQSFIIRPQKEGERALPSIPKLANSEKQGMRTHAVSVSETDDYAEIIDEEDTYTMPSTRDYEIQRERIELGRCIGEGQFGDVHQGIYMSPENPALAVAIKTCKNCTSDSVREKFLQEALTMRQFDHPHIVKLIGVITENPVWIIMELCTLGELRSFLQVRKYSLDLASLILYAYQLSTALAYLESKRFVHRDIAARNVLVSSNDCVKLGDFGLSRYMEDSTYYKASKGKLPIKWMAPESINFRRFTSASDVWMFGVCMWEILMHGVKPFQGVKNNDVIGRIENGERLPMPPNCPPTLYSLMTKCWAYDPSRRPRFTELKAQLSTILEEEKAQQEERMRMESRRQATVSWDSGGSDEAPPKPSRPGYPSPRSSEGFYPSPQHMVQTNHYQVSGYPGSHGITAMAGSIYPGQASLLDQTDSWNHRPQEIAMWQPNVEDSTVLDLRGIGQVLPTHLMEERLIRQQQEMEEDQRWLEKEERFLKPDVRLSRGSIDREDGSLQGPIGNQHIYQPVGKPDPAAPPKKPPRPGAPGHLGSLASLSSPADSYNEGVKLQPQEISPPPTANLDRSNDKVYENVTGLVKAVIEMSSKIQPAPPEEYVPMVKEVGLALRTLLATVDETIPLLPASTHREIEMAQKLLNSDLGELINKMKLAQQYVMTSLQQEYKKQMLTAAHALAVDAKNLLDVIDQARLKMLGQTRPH
Concanavalin-A (Canavalia ensiformis), sequence (P02866 whole entry, looked up): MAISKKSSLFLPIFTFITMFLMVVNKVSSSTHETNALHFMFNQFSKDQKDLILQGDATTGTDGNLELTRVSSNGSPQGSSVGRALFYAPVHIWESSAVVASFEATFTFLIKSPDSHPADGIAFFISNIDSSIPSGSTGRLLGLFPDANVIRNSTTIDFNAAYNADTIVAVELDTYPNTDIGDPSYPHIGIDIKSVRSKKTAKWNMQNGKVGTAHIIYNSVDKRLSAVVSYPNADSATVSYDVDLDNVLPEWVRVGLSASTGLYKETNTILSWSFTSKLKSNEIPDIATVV
Follistatin (Homo sapiens), sequence (P19883 whole entry, looked up): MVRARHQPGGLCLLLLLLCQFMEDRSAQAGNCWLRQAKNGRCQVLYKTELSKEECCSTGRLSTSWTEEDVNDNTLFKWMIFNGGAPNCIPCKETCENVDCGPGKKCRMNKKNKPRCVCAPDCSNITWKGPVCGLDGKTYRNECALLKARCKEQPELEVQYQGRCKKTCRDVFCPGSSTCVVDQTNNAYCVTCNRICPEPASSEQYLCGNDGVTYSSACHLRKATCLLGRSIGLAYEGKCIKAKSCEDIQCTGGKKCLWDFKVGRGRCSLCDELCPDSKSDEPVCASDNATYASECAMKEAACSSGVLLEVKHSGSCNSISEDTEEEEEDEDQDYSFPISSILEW
Albumin (Bos taurus), sequence (P02769 whole entry, looked up): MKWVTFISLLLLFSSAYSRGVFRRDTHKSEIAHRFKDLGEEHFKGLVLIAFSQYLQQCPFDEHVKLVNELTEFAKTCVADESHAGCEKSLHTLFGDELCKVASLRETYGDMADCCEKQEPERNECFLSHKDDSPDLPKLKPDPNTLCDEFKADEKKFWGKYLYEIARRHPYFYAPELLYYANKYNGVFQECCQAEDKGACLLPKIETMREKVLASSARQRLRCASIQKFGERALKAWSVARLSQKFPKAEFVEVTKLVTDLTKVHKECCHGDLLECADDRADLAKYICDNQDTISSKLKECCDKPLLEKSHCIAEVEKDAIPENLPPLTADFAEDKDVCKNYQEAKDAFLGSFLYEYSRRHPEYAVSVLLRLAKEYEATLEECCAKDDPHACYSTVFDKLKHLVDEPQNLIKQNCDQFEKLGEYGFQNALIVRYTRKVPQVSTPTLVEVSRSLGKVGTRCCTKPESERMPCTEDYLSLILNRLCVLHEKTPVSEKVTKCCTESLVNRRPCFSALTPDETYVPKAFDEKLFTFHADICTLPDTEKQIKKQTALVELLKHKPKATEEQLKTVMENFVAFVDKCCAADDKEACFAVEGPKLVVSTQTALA
Fibroblast growth factor 2 (Homo sapiens), sequence (P09038 whole entry, looked up): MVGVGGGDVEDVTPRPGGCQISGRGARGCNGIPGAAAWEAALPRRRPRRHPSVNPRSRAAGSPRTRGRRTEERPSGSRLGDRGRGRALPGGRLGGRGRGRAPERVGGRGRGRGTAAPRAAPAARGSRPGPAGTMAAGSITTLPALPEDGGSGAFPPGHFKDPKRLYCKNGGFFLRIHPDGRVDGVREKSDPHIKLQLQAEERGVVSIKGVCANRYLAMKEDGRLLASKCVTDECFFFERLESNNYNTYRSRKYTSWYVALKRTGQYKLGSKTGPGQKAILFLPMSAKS

Structure (SMILES) | composite z-score [1] | composite Z-score [2] | composite z-score [3] | composite z-score [4] | composite z-score [5] | composite z-score [6] | composite z-score [7] | composite z-score [8] | composite z-score [9] | composite z-score [10] | composite z-score [11] | composite z-score [12] | composite z-score [13] | composite z-score [14] | composite z-score [15] | composite z-score [16] | z-score [17] | composite z-score [18] | composite z-score [19] | z-score [20]
COc1ccc(CN(C2=CC[C@@]3(C(N)=O)C(=O)C(Cl)=C(Cl)C(=O)[C@@]3(C#N)C2)S(=O)(=O)c2ccc(Br)cc2)cc1 | 1 | 0.317 (inactive) | -0.128 | -0.0273 | 0.863 | 1.84 | 0.834 | 0.295 | -1.54 | 0.0331 | 1.89 | 0.289 | 0.0558 | 0.115 | -0.539 | -0.537 | -1.87 | -0.53 | 0.324 | -5.26 (inactive)
CCOC(=O)C[C@H]1[C@H](OC(=O)c2ccccc2-c2ccccc2)[C@@H](NC(=O)c2ccc(-c3ccccc3)cc2)c2cc(OCCCO)ccc2N1C(=O)c1ccc2ccccc2n1 | 0.275 | 0.367 (inactive) | 0.0715 | -0.0441 | 0.131 | 0.406 | 0.272 | 1.06 | 0.304 | 0.513 | 0.792 | 0.472 | -0.0377 | 0.456 | 0.57 | 0.496 | 0.687 | 0.871 | 0.181 | 0.555 (inactive)
[N-]=[N+]=NCc1ccccc1C[C@@]1(C(=O)N2CCCCC2)N=C(c2ccc(OCCCO)cc2)O[C@@H]1c1ccccc1 | 0.901 | 0.269 (inactive) | -0.102 | -0.299 | 0.606 | 1.28 | -0.0762 | 1.07 | -1.27 | 0.64 | 0.686 | 1.12 | 0.214 | 0.519 | 0.24 | 0.201 | 0.144 | -0.693 | 0.636 | -0.362 (inactive)
OCC1CC(c2ccccc2)=NO1 (stereo not given) | -0.558 | -0.228 (inactive) | -0.185 | -0.124 | -0.179 | -0.53 | -0.437 | -0.424 | 0.843 | -0.36 | 0.702 | -0.0937 | -0.219 | -0.327 | 0.5 | 0.774 | 0.875 | -0.0193 | -0.239 | -1.4 (inactive)
COC(=O)[C@@]1(Cc2ccccc2)[C@@H]2C(=CC(=O)[C@H]2CC(=O)C(=O)N(C)C)CN1C(=O)c1ccccc1 | 0.93 | -0.0478 (inactive) | 0.462 | 0.23 | 0.808 | 2.61 | 0.931 | 1.2 | -0.202 | 1.08 | 2.15 | 1.25 | 0.745 | 0.0523 | 0.324 | -0.147 | -0.312 | -0.271 | 0.407 | -21 (active)
COC(=O)c1c(CC[C@@H](CO)NC(=O)N[C@H](Cn2cc(C3(O)CCCCC3)nn2)C(C)C)oc(C(C)=O)c1C(=O)OC | -0.471 | 0.183 (inactive) | 0.0282 | -0.0878 | 0.209 | 0.32 | -0.0003 | 1.14 | 0.513 | 1.16 | 1.56 | 0.737 | -0.0722 | 0.627 | 1.23 | 1.26 | 0.131 | 1.23 | 0.947 | -0.0595 (inactive)
COc1ccc([Si](C)(C)[C@@H]2[C@@H](CCn3cc([C@H](O)c4ccccc4)nn3)O[C@]3(C(=O)N(Cc4ccc(N5CCC5=O)cc4)c4ccccc43)[C@H]2C)cc1 | 0.0006 | 0.811 (inactive) | -0.505 | -0.0849 | -0.266 | 0.121 | -0.426 | -0.323 | -0.0871 | 0.469 | 0.174 | -0.304 | -0.0467 | -0.926 | 1.31 | 0.749 | 1.87 | 1.05 | 0.118 | -0.325 (inactive)
O=C1OCC=C[C@H]2OC34C=CCN(c5ccc(Cl)cc5)C(=O)[C@H]3N(CCO)C(=O)[C@@H]4[C@@H]12 (stereo not given in full) | -0.212 | 0.703 (inactive) | -0.306 | -0.211 | 0.903 | 2.81 | 0.0653 | -0.381 | -1.52 | -0.606 | 0.745 | -0.658 | -0.588 | -1.36 | -1.12 | -1.06 | 0.805 | -0.78 | -0.729 | -0.386 (inactive)
COC(=O)CCCCCCC(=O)Nc1ccc(NC(=O)CCCC[P+](c2ccccc2)(c2ccccc2)c2ccccc2)cc1 | -0.637 | 0.0895 (inactive) | 0.116 | -0.134 | -0.281 | -0.478 | 0.116 | 0.559 | 1.26 | 0.0666 | 0.703 | 0.289 | -0.507 | -0.722 | 1.01 | 0.626 | 0.679 | 1.23 | 0.0334 | 1.3 (inactive)
COc1ccc(CCNC(=O)[C@@H]2c3ccccc3C(=O)N(Cc3cc(C(F)(F)F)cc(C(F)(F)F)c3)[C@H]2c2ccc(CO)cc2)cc1 | -0.329 | -0.586 (inactive) | -0.208 | -0.149 | 0.681 | 0.84 | 0.566 | 1.14 | -0.571 | 0.425 | 2.15 | 0.102 | -0.152 | 0.629 | 0.255 | -0.258 | 1.95 | -0.297 | 0.985 | -1.16 (inactive)
COc1ccc(NC(=O)O[C@H]2[C@H](OC(=O)Nc3ccccc3)[C@H](OC(=O)Nc3ccccc3)[C@@H](OC)O[C@@H]2CO)cc1 | 0.693 | 1.58 (inactive) | 0.861 | 0.28 | 0.703 | 2.87 | 0.197 | 1.31 | 0.181 | 0.946 | 1.65 | 1.19 | 0.709 | 0.284 | 1.35 | 1.45 | 0.732 | 0.735 | 0.98 | -0.128 (inactive)

— PubChem BioAssay
